Records with an inconclusive call do not appear. Where a call stands in place of a potency, no number is given. A number with no mark means an inactive call. Activity calls are given as the source filed them. Calls come from the whole dose curve; as a rule, active = well fitted inhibition curve with a large enough effect in the repeat runs; inconclusive = weak or mixed curves, or effect the other way; inactive = no such curve, though single readings can be large or run the other way.
These compounds were tested against Nuclear receptor subfamily 1 group I member 3 (Homo sapiens) (UniProt Q14994) (assay: qHTS assay to identify small molecule antagonists of the constitutive androstane receptor (CAR) signaling pathway (AID 1224838;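 note: HepG2 cells stably expressing hCAR with CYP2B6 luciferase reporter stimulated by CITCO; nearly all actives have a fitted effect of over 40% in size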)). Conditions: HepG2-CYP2B6-hCAR luciferase, CITCO-stimulated, 24 h; series mostly up to 92.4 µM.
Chain of Nuclear receptor subfamily 1 group I member 3 (Homo sapiens) (Q14994 whole entry, looked up): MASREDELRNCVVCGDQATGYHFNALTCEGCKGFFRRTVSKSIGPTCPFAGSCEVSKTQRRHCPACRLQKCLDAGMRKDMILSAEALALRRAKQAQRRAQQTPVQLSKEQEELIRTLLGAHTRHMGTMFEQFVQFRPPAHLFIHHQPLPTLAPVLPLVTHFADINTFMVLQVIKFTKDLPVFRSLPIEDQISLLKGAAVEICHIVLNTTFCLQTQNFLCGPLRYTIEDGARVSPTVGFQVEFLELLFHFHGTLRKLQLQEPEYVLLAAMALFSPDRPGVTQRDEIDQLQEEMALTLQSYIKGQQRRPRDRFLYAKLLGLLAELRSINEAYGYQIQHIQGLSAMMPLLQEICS
Description: U.S. Tox21 Program National Center for Advancing Translational Sciences [NCATS] NIH Chemical Genomics Center [NCGC] U.S. Environmental Protection Agency [EPA] National Institutes of Environmental Health Sciences [NIEHS] National Toxicology Program [NTP] U.S. Food and Drug Administration [FDA] Tox21 Assay Overview: The constitutive androstane receptor (CAR) is a nuclear receptor which regulates multiple drug metabolizing enzymes (DMEs) and transporters. Activating CAR will generally increase the transcription and subsequent translation of CYP2B6 and CYP3A4. These two DMEs represent about 50% of the drug metabolizing potential in the body. When CAR is deactivated, the metabolizing potential in the body will decrease, subsequently increasing the toxicity in the body or lowering the therapeutic potential of a pro-drug. Recently, there have also been studies performed indicating CARs role in energy metabolism and cancer therapy. Therefore, inhibiting CARs activity could have a potential effect on diabetes and cancer. Identifying environmental toxins and compounds which modulate CAR, through the use of the Tox21 10K compound collection, will be an important step in determining the toxicity and potential therapeutic effects these factors will have on the human body.
Tox21 Assay Protocol Summary: A double-stable (hCAR and CYP2B6-2.2kb) transfected cell line, derived from human hepatoma (HepG2) cells, was utilized for the duration of the quantitative high-throughput screens. The HepG2-CYP2B6-hCAR cells suspended in DMEM culture medium supplemented with 10% FBS, 5 ug/mL blasticidin, 0.5 mg/mL geneticin, 100 U/mL penicillin and 100 ug/mL streptomycin were dispensed at 2500 cells/4 uL/well in 1536-well white solid bottom plates using a Multidrop Combi. After the assay plates were incubated at 37 C/5% CO2 for 4 hrs, 23 nL of compounds at 15 concentrations (from 5-48 columns) or positive control (from 1 to 4 columns) were transferred to the assay plates using a Pintool station. One uL of CITCO, was added using a Flying Reagent Dispenser to generate a final concentration of 50 nM CITCO inside each well. After a 24 hr incubation period at 37 C/5% CO2, four uL of ONE-Glo reagent was added into the assay plates using a Flying Reagent Dispenser. After a 30 min incubation period at room temperature, the luminescence intensity in the assay plates was measured using a ViewLux plate reader.
Potency is the fitted concentration of half-maximal effect.

| Structure (SMILES) | Potency | activity, negative = inhibition |
| --- | --- | --- |
| CN(CCO)CCO | inactive |  |
| CC(C)[N+](C)(CCC(C(N)=O)(c1ccccc1)c1ccccc1)C(C)C | inactive |  |
| OP(O)c1ccccc1 | inactive |  |
| O=P(O)(O)c1ccccc1 | inactive |  |
| CNC(=O)Oc1ccccc1C(C)C | inactive |  |
| O=C(NC(=O)c1c(F)cccc1F)Nc1cc(Cl)c(F)c(Cl)c1F | inactive |  |
| CON(C)C(=O)Nc1ccc(Br)c(Cl)c1 | inactive |  |
| CCC(C)C(C)(COC(N)=O)COC(N)=O (stereo not given) | inactive |  |
| Oc1ccc(Cc2ccc(O)cc2)cc1 | inactive |  |
| CCCCCCC1CCOC1=O (stereo not given) | inactive |  |
| CC(C)c1ccc(O)cc1 | inactive |  |
| CCOC1Oc2ccc(OS(C)(=O)=O)cc2C1(C)C (stereo not given) | inactive |  |
| CCCCCCCC(=O)Cl | inactive |  |
| CCN(CC)CCOC(=O)C(O)(c1ccccc1)c1ccccc1 | inactive |  |
| O=[N+]([O-])CCO | inactive |  |
| Cl/C=C/CCl | inactive |  |
| C[C@H]1CCCC(=O)CCC/C=C/c2cc(O)cc(O)c2C(=O)O1 | 20.9 µM (active) |  |
| ClC(Cl)(Cl)Cl | inactive |  |
| CC(C)(C)c1cc(O)ccc1O | inactive |  |
| CC(=O)OCC1=C(C(=O)O)N2C(=O)[C@@H](N)[C@H]2SC1 |  | 0.319% [at 19 µM] |

| Structure (SMILES) | Potency | activity, negative = inhibition |
| --- | --- | --- |
| c1ccc2c(c1)CCNC2 | inactive |  |
| N#CN | inactive |  |
| Brc1c(Br)c(Br)c(Br)c(Br)c1Br |  | -5.81% [at 8.39 µM] |
| CC(Cl)(Cl)Cl | inactive |  |
| O=C(O)c1c(Cl)ccc2cc(Cl)cnc12 | inactive |  |
| C[C@]12C=CC(=O)C=C1CC[C@@H]1[C@@H]2CC[C@@]2(C)[C@H]1CC[C@]2(C)O | inactive |  |
| C(COCC1CO1)OCC1CO1 (stereo not given) | inactive |  |
| Cn1c(N)nc2c3cccnc3ccc21 | inactive |  |
| CC[C@H](N)c1ccccc1 | inactive |  |
| O=C/C=C/c1ccco1 | inactive |  |
| CCNP(=S)(OC)O/C(C)=C/C(=O)OC(C)C (stereo not given) | inactive |  |
| Cc1ccc2c(c1)C1CN(C)CCC1N2 (stereo not given) |  | 51% [at 19 µM] |
| BrCc1ccc(Br)cc1 | inactive |  |
| C=C(C)[C@H]1CN[C@H](C(=O)O)[C@H]1CC(=O)O | inactive |  |
| CCC(C)(C#N)N=NC(C)(C#N)CC (stereo not given) | inactive |  |
| CC1=C2[C@H]3OC(=O)[C@@H](C)[C@@H]3CC[C@@]2(C)C=CC1=O | inactive |  |
| C=CCCC#N | inactive |  |
| Cc1ccc(Cl)c(O)c1 | inactive |  |
| CC(C)NCC(O)c1ccc([N+](=O)[O-])cc1 (stereo not given) | inactive |  |
| CCOC(=O)C(SP(=S)(OC)OC)c1ccccc1 (stereo not given) | inactive |  |
